TDP1 cell CPT: growth inhibition of DT40 Tdp1-/-;hTDP1 cells with camptothecin (screen for TDP1 inhibitors); actives 12% (n = 420,000); chicken DT40 Tdp1-/-;hTDP1 cells + 20 nM CPT, ATP luminescence, 48 h; Potency, µM (doses to about 46.2 µM), hits mostly inhibitors; note: nearly all actives have a fitted effect of over 55% in size
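Cell growth measured by CellTiter-Glo luminescence after a minimum 48 h, 37 C compound exposure with 20 nM CPT in Tdp1-knockout DT40 cells stably expressing hTDP1, seeded 400/well; qHTS titration format.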
TDP1 cell noCPT: qHTS for Inhibitors of human tyrosyl-DNA phosphodiesterase 1 (TDP1): qHTS in cells in absence of CPT; DT40 Tdp1-/- hTDP1 cells, no CPT, ATP luminescence, 48 h; Potency, µM (top dose mostly 46.2 µM), most hits filed as inhibitors; AID 686978, 2013; actives 15% (n = 420,000); note: nearly all actives have a fitted effect of over 55% in size
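Chicken DT40 Tdp1-/- cells complemented with human TDP1, screened without camptothecin (DMSO vehicle only), 400 cells/well. Compounds pin-transferred, cells incubated at 37 °C for at least 48 hr. Growth read as ATP-dependent luminescence (CellTiter-Glo, 30 min at RT).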
RORgamma inh: ROR gamma (mouse) transcription inhibition; Drosophila S2 Gal4-RORgamma UAS-luciferase reporter, 20 h; Potency, µM (highest dose often 53.6 µM), hits mostly inhibitors; actives 5.4% (n = 310,000); note: nearly all actives have a fitted effect of over 60% in size
Target sequence (P51450 whole entry, looked up, the tested form may be a part): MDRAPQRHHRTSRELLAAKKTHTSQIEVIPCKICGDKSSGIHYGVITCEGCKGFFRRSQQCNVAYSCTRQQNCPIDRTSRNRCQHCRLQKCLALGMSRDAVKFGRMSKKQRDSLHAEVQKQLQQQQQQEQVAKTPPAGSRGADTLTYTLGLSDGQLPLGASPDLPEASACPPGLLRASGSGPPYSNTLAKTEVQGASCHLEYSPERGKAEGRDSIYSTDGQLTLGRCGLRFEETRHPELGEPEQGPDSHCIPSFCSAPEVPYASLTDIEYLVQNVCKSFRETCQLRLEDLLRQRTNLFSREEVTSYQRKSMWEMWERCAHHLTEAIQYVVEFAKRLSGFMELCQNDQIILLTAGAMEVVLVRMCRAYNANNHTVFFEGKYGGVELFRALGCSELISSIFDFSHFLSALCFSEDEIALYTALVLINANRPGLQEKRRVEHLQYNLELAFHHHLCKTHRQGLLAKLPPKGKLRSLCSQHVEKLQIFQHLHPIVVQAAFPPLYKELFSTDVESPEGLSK
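Compounds are pin-transferred onto Drosophila Schneider cells expressing a copper-inducible Gal4–ROR gamma transactivation domain fusion. After 1 hr, copper sulfate is added to 700 uM final; luciferase is read 20 hr later.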
VP16 counter: inhibits Gal4-VP16 luciferase reporter, ROR gamma counter-screen; Potency, µM (titrated, usually from 53.6 µM), actives largely listed as inhibitors; Drosophila S2 Gal4-VP16 UAS-luciferase, luminescence, 20 h; actives 3.5% (n = 310,000); AID 2546;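 note: Gal4-VP16 expression switched on by copper sulfate through the metallothionein promoter; nearly all actives have a fitted effect of over 50% in size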
ELG1 DNA repair: blocks ELG1-dependent DNA repair in HEK293T cells; HEK293T ELG1-luciferase reporter, luminescence, 16 h; DNA damage induced by 5-fluorouridine; Potency, µM (doses to about 46.1 µM), actives largely listed as inhibitors; actives 2.3% (n = 330,000); AID 504467; note: nearly all actives have a fitted effect of over 55% in size
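Overnight (16 hr) co-exposure of 2,000 cells/well to 5-fluorouridine and compound at 37 °C preceded detection. Luciferase was quantified via ONE-Glo luminescence; loss of signal denotes inhibition.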
IL-1B inflam inh: inhibitors of inflammasome signaling (IL-1 beta secretion). THP-1 LPS/ATP IL-1B secretion, AlphaLISA, 16 h; hits give low values. activity change, % at 57.5 µM. actives 4.7% (n = 360,000). AID 743279; in the data active = activity change below about -50%; inconclusive = mostly about -30% to -49%
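THP-1 cells pretreated 1 hr with compounds (up to 57.5 uM final), then stimulated with LPS (250 ng/mL final) plus ATP (1.25 mM final); secreted IL-1B measured by AlphaLISA after 16 hr, decreased signal indicating inhibition.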
A number is an active result; - = inactive; ? = inconclusive; . = no result shown; [ ] = remark or other dose. Most compounds without a hit are left out; they make up all but 21% or so of the library. Unless noted, calls come from the whole dose curve; as a rule, active = well fitted curve in the direction sought with a large enough effect; inconclusive = small, poorly fitted or top-dose-only effect, or another doubt; inactive = no such curve, though single readings can be large; an effect the other way counts as inactive or inconclusive.

SMILES | TDP1 cell CPT | TDP1 cell noCPT | RORgamma inh | VP16 counter | ELG1 DNA repair | IL-1B inflam inh
COc1ccc(S(=O)(=O)NCc2cccs2)cc1 | - | - | - | - | - | -
O=C(Nc1ccc(F)cc1)c1cc(S(=O)(=O)N2CCCCC2)ccc1F | - | - | - | - | ? | -
Cc1cc(NC(=O)Nc2ccc(C)c(C)c2)no1 | 23µM | - | - | - | ? | -
CCn1c(C)c(C)c2cc(C(=O)NCCCN3CCCC3)ccc21 | - | - | - | - | - | -
Cc1nc(SCC(=O)NC(=O)NCc2ccco2)nc(C)c1C | - | - | - | - | - | -
CC1CC(Nc2ccccc2)c2ccccc2N1C(=O)c1ccncc1 (stereo not given) | 9.2µM | 8.2µM | - | -[10 µM] | ? | -
CC1CCN(S(=O)(=O)c2ccc3c(c2)CCN3C(=O)Nc2ccccc2Br)CC1 | - | - | . | . | . | .
O=C(c1cc(-c2ccccc2Cl)on1)N1CCCC1 | - | - | 12.6µM | ? | ? | -
C[C@]12CC[C@H](O)CC1=C[C@H](O)C1C2CC[C@@]2(C)C1CC[C@@]2(O)C#Cc1ccc(CN)cc1 (stereo not given in full) | - | ? | . | . | . | -
O=S(=O)(c1ccccc1)N1CCC2(CCN(C(c3ccccc3)c3ccccc3)CC2)CC1 | - | ? | - | - | . | .
CCCc1nc2c3ccccc3ccn2c1Cc1ccc(C)cc1 | 21µM | ? | . | . | . | -
CCOc1cc(CNc2ncc(-c3ccc(OC)cc3)n2C)ccc1O | ? | 18µM | - | - | - | -
CCN(CC)c1ncnc2c1ncn2[C@H]1CN(Cc2ccccc2)C[C@@H](CO)O1 | - | ? | . | . | . | -
Cc1cccc(-c2nn3c(=O)cc(CN4CCN(C(=O)c5ccccc5Br)CC4)nc3s2)c1 | - | - | . | . | . | .
CCn1c(N2CCN(S(=O)(=O)c3ccc(F)cc3)CC2)nc2ccccc21 | ? | 15µM | - | - | ? | -59
O=C(NCCCN1CCOCC1)C(=O)NCc1ccccc1Cl | - | - | - | -[10 µM] | - | -
CCOc1ccc(-n2c(=O)c3c4c(sc3n(Cc3cccc(C)c3)c2=O)CCCC4)cc1 | - | - | . | . | . | .
COc1ccc(S(=O)(=O)N2CCOC2CNC(=O)C(=O)NCCc2ccc(OC)c(OC)c2)cc1C (stereo not given) | ? | 16µM | - | - | 15µM | -
O=C1NC(c2ccccc2)Nc2c1sc(=S)n2-c1ccccc1 (stereo not given) | - | 6.51µM | - | - | ? | -
O=Cc1c(Sc2ccccn2)nc2ccccn2c1=O | ? | ? | ? | ? | ? | -86
COc1ccc(NC(=O)C2CCN(C(=O)c3ccc(OC)cc3)CC2)cc1 | 14.6µM | ? | - | - | ? | -
Cn1nccc1C(=O)N1CCN(c2cccc(Cl)c2)CC1 | ? | - | . | . | - | -
O=c1c2cccnc2[nH]c(=S)n1Cc1ccccc1 | - | - | 10µM | 3.98µM | - | -
COc1ccc(C2CC(c3ccc4ccccc4c3)=NN2C(=O)CNC2CCCCC2)cc1 (stereo not given) | 15µM | 13µM | - | - | - | -51
CC(C)CCn1c(SCc2ccc(F)cc2Cl)nc2ccsc2c1=O | - | - | . | . | . | .
C(=C\c1ccccc1)/CN1CCN(C(c2nnnn2-c2ccc3c(c2)OCCO3)C2CC2)CC1 (stereo not given) | 23µM | 15µM | . | . | . | -
Nc1nc(NCC(=O)O)nc(NCc2ccccc2)c1[N+](=O)[O-] | - | - | - | - | ? | -

Bioassay records as filed in PubChem BioAssay.
